Results filed as inconclusive are left out. Entries that show only a call come without a potency. A number with no mark means an inactive call. Active and inactive are the calls of the source. The call rests on the fitted dose curve; in most records, active means well fitted curve in the direction sought with a large enough effect; inconclusive means small, poorly fitted or top-dose-only effect, or another doubt; inactive means no such curve, though single readings can be large; an effect the other way counts as inactive or inconclusive.
Legend:
[1] = biological target: Calcium and integrin-binding protein 1 (Homo sapiens) (UniProt Q99828); assay: Primary qHTS for Identification of Calcium Integrin Binding Protein 1 (CIB1) Competitor (AID 1508620);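 further: GST tagged CIB1 binding a fluorescein labelled alphaIIb integrin peptide tracer; top concentration of the series differs between compounds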
Sequence of Calcium and integrin-binding protein 1 (Homo sapiens) (Q99828 whole entry, looked up): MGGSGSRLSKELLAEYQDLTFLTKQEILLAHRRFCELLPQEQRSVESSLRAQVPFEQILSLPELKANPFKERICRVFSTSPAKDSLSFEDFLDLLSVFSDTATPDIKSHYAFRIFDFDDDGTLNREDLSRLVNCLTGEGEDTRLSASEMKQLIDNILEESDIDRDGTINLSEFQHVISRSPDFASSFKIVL
How it was run: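 Fluorescence polarization competition: GST-tagged CIB1 (1 uM final) preincubated with compound 15 min at room temperature, then FITC-labelled alphaIIb peptide (100 nM final) added. After 15 min at room temperature, polarization read at Ex 480/Em 540.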

[2] = Primary qHTS for inhibitors of nuclear receptor binding SET domain protein 2 (NSD2) in an isogenic RCH-ACV NSD2 p.E1099K mutant (9B) (AID 1645876); further: nearly all actives have a fitted effect of over 70% in size
[3] = Primary qHTS for inhibitors of nuclear receptor binding SET domain protein 2 (NSD2) in an RCH-ACV wild type WT cells (2C) (AID 1645877); further: nearly all actives have a fitted effect of over 70% in size

C=C1C(O)CCC2(C)CC3(OC)OC(=O)C(C)=C3CC12 (stereo not given)
Potency [1]: inactive
Potency [2]: inactive

C=C1CC[C@@]2(OC1)O[C@H]1CC3C4CC=C5C[C@@H](O[C@@H]6O[C@@H](C)[C@H](O)[C@@H](O)[C@H]6O)C[C@@H](O[C@@H]6O[C@H](C)[C@H](O)[C@H](O)[C@H]6O[C@@H]6O[C@@H](C)[C@H](O)[C@@H](O)[C@H]6O)[C@]5(C)C4CC[C@]3(C)[C@H]1[C@@H]2C (stereo not given in full)
Potency [1]: inactive
activity change, negative = viability loss [2]: -22.3% [at 9.23 µM]

C/C(=C\CC[C@H](CO)[C@@H]1CC[C@]2(C)C3=C(CC[C@@]12C)[C@@]1(C)CCC(=O)C(C)(C)C1CC3)C(=O)O (stereo not given in full)
Potency [1]: inactive
Potency [2]: inactive

CCC1=C(C)C(=O)C(C)CC12C(=O)CCC2C(=O)O (stereo not given)
Potency [1]: inactive
Potency [2]: inactive

COc1cc(C2OCC3(O)C(c4ccc(O[C@@H]5O[C@H](CO)[C@@H](O)[C@H](O)[C@H]5O)c(OC)c4)OCC23O)ccc1O (stereo not given in full)
Potency [1]: inactive
Potency [2]: inactive

CC[C@H](C)[C@H](NC(=O)[C@H](Cc1ccc(O)cc1)NC(=O)[C@@H](N)C(C)C)C(=O)N[C@@H](Cc1cnc[nH]1)C(=O)N1CCC[C@H]1C(=O)N[C@@H](Cc1ccccc1)C(=O)O
activity change, negative = inhibition [1]: 2.56% [at 12.4 µM]
outcome [2]: inactive [at 4.96 µM]
activity change, negative = cell killing [3]: 2.6% [at 4.96 µM]

C=C1CC[C@@H]2C(C)(C)CCC[C@@]2(C)[C@@H]1CC/C(=C/C(=O)OC)COC(C)=O
Potency [1]: inactive
Potency [2]: inactive

Cc1ccccc1N1CCN(S(=O)(=O)C[C@]23CC[C@H](C[C@@H]2NC(=O)[C@@H](N)CCS(C)(=O)=O)C3(C)C)CC1
Potency [1]: inactive
Potency [2]: inactive

CC1(C)CC2C3=CCC4[C@@]5(C)CC[C@H](OC6OCC(O)C(OC7OC(CO)C(O)C(O)C7O)C6O)C(C)(C)C5CC[C@@]4(C)[C@]3(C)C[C@H](O)[C@@]2(CO)[C@H](OC(=O)c2ccccc2)C1 (stereo not given in full)
Potency [1]: inactive
activity change, negative = viability loss [2]: -12.4% [at 9.23 µM]

CC1=C[C@@H]2[C@H]3[C@@H]4O[C@@](C)(CC[C@H]4O)[C@H]3CC(=O)[C@]23C(=O)N[C@@H](CC(C)C)[C@@H]3[C@@H]1C
Potency [1]: inactive
Potency [2]: inactive
Potency [3]: inactive

CC1=C2CC3C(CCC3(C)O)C(C)(O)CC2OC1=O (stereo not given)
Potency [1]: inactive
Potency [2]: inactive

C/C1=C\CC(C)(C)/C=C/C/C(C(=O)O)=C/CC1
Potency [1]: inactive
Potency [2]: inactive
Potency [3]: inactive

C/C(=C/CO)CC[C@H]1[C@]2(C)C[C@H](O)CC(C)(C)[C@H]2CC[C@]1(C)O
Potency [1]: inactive
Potency [2]: inactive
Potency [3]: inactive

CCC(C)C(N)C(=O)NCCN1CCOCC1 (stereo not given)
Potency [1]: inactive
Potency [2]: inactive
Potency [3]: inactive

CC1=CCC(O)C2(C)CCC3C(C)C(=O)OC3C12 (stereo not given)
Potency [1]: inactive
Potency [2]: inactive
Potency [3]: inactive

COc1cccc(C)c1C(=O)O[C@@H]1C[C@H](O[C@H]2[C@H](O)C[C@H](O[C@@H]3CCC[C@H]4[C@H]3C=C[C@@H]3CCCC/C=C/[C@H]5C=C(C(=O)O)[C@@H](C)C[C@@]56OC(=O)C(=C6O)OC(=O)[C@@]34C)O[C@@H]2C)O[C@H](C)[C@H]1O
Potency [1]: inactive
activity change, negative = viability loss [2]: -5.35% [at 9.23 µM]
activity change, negative = cell killing [3]: -1.86% [at 9.23 µM]

CC12CC(c3ccoc3)OC(=O)C1CCC1(C)C2CCC(O)C1(C)O (stereo not given)
Potency [1]: inactive
Potency [2]: inactive
Potency [3]: inactive

C[C@@H]1CC[C@]2(C(=O)O)CC[C@]3(C)C(=CCC4[C@@]5(C)C[C@@H](O)[C@H](O)[C@@](C)(CO)C5CC[C@]43C)C2[C@H]1C (stereo not given in full)
Potency [1]: inactive
Potency [2]: inactive
Potency [3]: inactive
